# CapD inh – Bacillus anthracis CapD inhibitors, primary screen, biochemical, fluorescence intensity | purified CapD enzyme, fluorescence intensity read-out; hits give low values | z-score (no concentration beside the values) | actives 0.23% (n = 140,000); in the data active = z-score mostly below about -2.9, no sharp cut-off; inactive = mostly above about -1.9
# * = called active by the depositor. The full list was thinned out, with hits kept by preference.
SMILES,CapD inh
COc1ccc(Nc2nc3nonc3nc2Nc2ccc(OC)cc2)cc1,-0.875
CCOC(=O)/C(C#N)=C/Nc1ccn[nH]1,-1.89
CCN(CC)c1ncnc2sc3c(c12)CCCC3,-0.165
CC(=O)Oc1ccc(C2Nc3ccc(C)cc3C3C=CCC32)c(OC(C)=O)c1 (centres undefined),0.035
O=C(O)c1ccc([N+](=O)[O-])c2c1NC(c1ccc([N+](=O)[O-])cc1)C1CC=CC21 (centres undefined),-0.525
COc1cc(OC)c(OC)cc1/C=C1/SC(=S)N(CC(=O)O)C1=O,-3.78*
CC1CN(c2cc(=O)n(-c3ccc(Cl)cc3)c(=O)[nH]2)CC(C)O1 (centres undefined),-4.1*
COc1ccc(OC)c(/C=C2/SC(=S)N(CC(=O)O)C2=O)c1,-2.25
O=C(O)CN1C(=O)COc2ccccc21,0.07
O=C(NC1CCN(S(=O)(=O)c2ccc(Cl)cc2)CC1)N1CCOCC1,-1.06
COc1cccc(C2C3=C(CC(C)(C)CC3=O)NC3=C2C(=O)CC(C)(C)C3)c1,68.1
O=C1CC(C(=O)Nc2ccc(C(=O)O)cc2)C(c2ccccc2)O1 (centres undefined),0.07
O=C(O)CN(CC(=O)O)c1ccccc1,0.17
COc1ccc(C(=O)c2sc3nc(-c4ccco4)cc(C(F)(F)F)c3c2N)cc1OC,0.67
O=C(Nc1ccc([N+](=O)[O-])cc1)c1ccccc1O,-0.78
COc1ccccc1C(=O)OC1CCN(C)CC1,0.055
O=C(Cc1ncn[nH]1)NCCc1ccccc1,-5.82*
Cc1cc2c3c(c(Br)cc(S(=O)(=O)O)c3n1)C(=O)c1ccccc1-2,-1.16
CC1Cc2ccccc2N1C1=CC(=O)CCC1 (centres undefined),-5.75*
COc1cc(C(=O)N(CCC#N)Cc2ccncc2)cc(OC)c1OC,-0.26
CCN(CC)Cc1c(O)ccc2c(=O)c(-c3ccc(OC)c(OC)c3)c(C(F)(F)F)oc12,-0.02
c1ccc(CNc2ncnc3sccc23)cc1,0.375
COC(=O)c1ccn(-c2nc(-c3ccco3)cc(C(F)(F)F)n2)n1,74.7
O=C(Nc1ccc(Oc2ccc(Br)c3ccccc23)c(Cl)c1)c1cc(Cl)ccc1O,-0.345
O=c1oc(-c2c(Cl)cccc2Cl)ns1,0.155
SMILES,CapD inh
O=C(Oc1cc(=O)oc2c1c(=O)n1c3c(cccc23)CCC1)c1ccccc1,0.025
COc1ccc(-n2nc(C(=O)N(C)Cc3ccccc3)c3c4ccccc4n(C)c3c2=O)cc1,0.72
Cc1cc(NC(=O)c2sc(Nc3cccc(C(F)(F)F)c3)nc2N)no1,-0.285
CC(=NCCc1ccc(F)cc1)C1=C(O)c2ccccc2C1=O,-4.78*
CC(=O)Nc1ccc(NC(=O)c2ccco2)cc1,0.425
O=C(ON1C(=O)CCC1=O)c1ccc(Br)o1,-5.7*
O=C1NC(=S)NC(=O)C1=C/C=C/c1ccccc1,0.025
Cc1nnc(C)n1/N=C/C=C\c1ccco1,-4.41*
N#CC1(C#N)[C@H](C(N)=O)[C@H]1c1ccccc1,0.405
Cc1ccc(C)n1NC(=O)c1ccco1,0.055
Cc1cc(C)n(-c2ccc(N=NC3=C(O)CCCC3=O)cc2)n1,-4.44*
COC(CNC(=O)c1ccc2c(=O)n(Cc3ccco3)c(=S)[nH]c2c1)OC,-0.575
CCN(CC)c1c2c(nc3nncn13)CCC2,-2.4
Cc1ccc(NC(=O)CSCc2ccc(C#N)cc2)cc1,0.97
Cc1nc(COc2ccccc2Cl)sc1C(=O)/C=C/N(C)C,6.79
O=[N+]([O-])c1cc(Cl)c(-n2cccc2)cc1Sc1ccc(Cl)cc1,-0.11
CC(=O)Nc1ccc(N/C=C/C(=O)c2ccco2)cc1,-5.83*
Cc1cc(C)c(C=C2C(=O)CCCC2=O)[nH]1,-7.59*
Cn1cnnc1SCC(=O)N1CCCc2ccccc21,-0.405
O=C(OCc1ccc(Cl)cc1)c1cccs1,0.105
CCOc1nc(S(=O)(=O)c2ccc(C)cc2)c(Cl)s1,-0.155
CC(=O)Nc1ccc(CN2CCN(C/C=C/c3ccccc3)CC2)cc1,-0.325
C=C1C2(C(=O)Nc3cc(C)on3)CCC(C2)C1(C)C (centres undefined),-0.455
CCOc1cc(/C=C2/C(=N)N3C(c4ccccc4)=CSC3=NC2=O)ccc1OCCOc1ccc(C)c(C)c1,-0.085
O=C(CN1C(=O)/C(=C\c2cccs2)SC1=S)N1CCN(c2ccccc2)CC1,-0.395
SMILES,CapD inh
ONc1nc2ccccc2nc1NO,-1.11
CC1CC2(CC(C)OC2=O)C(=O)O1 (centres undefined),1.01
COc1ccc(/C(O)=C2\C(=N)N(c3cccc(Br)c3)C3=C(C(=O)CCC3)C2c2ccc3c(c2)OCO3)cc1 (centres undefined),-0.56
S=c1c2c(nc3nc[nH]n13)CCC2,-5.7*
Cc1ccc(-c2noc(CCCC(=O)NCC3CCCO3)n2)cc1 (centres undefined),-1.02
CC(C)Cn1c(=O)c2sccc2n2c(CCCC(=O)N(C)Cc3ccco3)nnc12,0.56
CC(=O)Oc1ccc(C2Nc3ccc(C(C)=O)cc3C3C=CCC32)c(OC(C)=O)c1 (centres undefined),1.34
CN(C)/C=C1\CCCc2ccccc2C1=O,-4.12*
COc1ccc(-n2nc(C(=O)NCc3ccco3)c3c4ccccc4n(C)c3c2=O)cc1,0.84
O=C(CSc1nnc(Cc2cc(=O)[nH]c(=O)[nH]2)n1-c1ccccc1)N1CCCC1,-0.125
Brc1ccccc1Nc1ncnc2c1cnn2Cc1ccccc1,-0.28
COC(=O)c1ccc2[nH]c3c(c2c1)CCCC3,3.31
COc1ccc(C2C(C(=O)N3CCOCC3)CCC(=O)N2c2ccc(OC)cc2)cc1 (centres undefined),-10.3*
CC(C(=O)Nc1ccccc1)C(=O)Nc1ccccc1,-0.065
CC(NC(=O)C(C)(C)C)c1nc2ccccc2[nH]1 (centres undefined),0.24
N#C/C(=C\c1ccco1)C(=O)C1CC1,-4.28*
COC(=O)c1sccc1-c1ccc(/C=C(\C#N)S(C)(=O)=O)o1,0.71
O=C1NC(=S)S/C1=C\C=C\c1ccccc1,-4.03*
COC(=O)/C(C#N)=C1\NC(C)=NC(SC)=C1C#N,-0.865
CC(=O)Nc1cc([N+](=O)[O-])ccc1C,-0.38
N=C1S/C(=C\c2ccco2)C(=O)N1c1ccc(Oc2ccccc2)cc1,-0.19
CC1CC(C)CN(C(=O)COC(=O)/C=C/c2ccco2)C1 (centres undefined),-1.69
CC(C)NC(=S)N/N=C/c1ccco1,-4.04*
CCc1ccc(-n2c(=S)sc3c(=O)[nH]c(SCC(=O)O)nc32)cc1,-4.3*
Nc1n[nH]c(Cc2nc(N)n[nH]2)n1,0.43
SMILES,CapD inh
CC1=C(C(=O)OC2CCCC2C)C(c2ccc(Cl)cc2)NC(=O)N1 (centres undefined),-0.095
Cc1nc2ccccc2c2oc(C(=O)N3CCC(C)CC3)cc12,-1.05
CC(C)(C)C1(C)OC(=O)C(=Cc2ccccc2Cl)C(=O)O1 (centres undefined),-0.365
O=C(COC(=O)C(Cc1c[nH]c2ccccc12)NC(=O)c1ccco1)c1ccc(Cl)cc1 (centres undefined),-0.465
CC(C)CCn1c(C(C)O)nc2ccccc21 (centres undefined),0.145
COc1cccc(/C=C2/CCC/C(=C\c3cccc(OC)c3OC)C2=O)c1OC,0.33
Cc1c(C#N)sc2ccccc12,-0.92
CCCCCCc1c(C)c2ccc(OC(C)C(=O)O)c(C)c2oc1=O (centres undefined),52.2
Cc1ccc(CNc2nc3c(S(=O)(=O)c4cc(C)ccc4C)nnn3c3ccccc23)cc1,0.055

# Compound activity from PubChem BioAssay.
